Growth data for 23 compounds are collected here from PubChem BioAssay (NCI).

Compounds without any hit were thinned out: in the full panel of roughly 83,000, 20% have a hit.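 Single-concentration screen, 48 h exposure, 96-well plates. Endpoint: percent growth. Below 10 = active.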 Unmarked numbers belong to inactive results. Calls of active or inactive are those of the source.

Common to all, as to test: NCI-60 one-dose screen, 48 h (100 = growth as untreated, 0 = no growth, -100 = all killed)
Holding throughout (details): 10 µM unless noted

Assay [1] concerns BT-549 breast.
The test system of assay [2] is MDA-MB-435 melanoma.
Assay [3] concerns SW-620 colon.
Assay [4] concerns MCF7 breast.
Assay [5] relates to HCT-116 colon.
Assay [6] has as its system HCC-2998 colon.
The subject of assay [7] is KM12 colon.

Turning to `COc1cc(N=Cc2sc(Nc3nccs3)nc2O)cc(OC)c1OC`, the growth in assay [1] was 93.6%; in assay [2], 87.9%; in assay [3], 97.3%; in assay [4] it was 71.5%; in assay [5], 94.2%; in assay [6], 111%. For the same compound, the growth in assay [7] was 89.9%.

Take `CCN1C(=S)N(CC)C2C1NN=C1SC(c3ccccc3)=CC(=O)N12` (stereo not given): the growth was 106% in assay [1]; 59% in assay [2]; 111% in assay [3]; 95.4% in assay [4]; 104% in assay [5]; 111% in assay [6]. Besides, the growth in assay [7] is 94.3%.

Turning to `CN1C(=S)N(C)C2C1NN=C1SC(c3ccccc3)=CC(=O)N12` (stereo not given), the growth was 98.1% in assay [1]; 74.2% in assay [2]; 105% in assay [3]; 96.1% in assay [4]; 98.8% in assay [5]; 106% in assay [6]. Also, the growth in assay [7] was 98.3%.

Consider `OC1CCc2c(-c3ccc4ncnc(N5CCc6cc(F)c(Cl)cc65)c4c3)cncc21` (stereo not given), for which the growth in assay [1] is 46.5%; in assay [2], 62.7%; in assay [3] it was 85.1%; in assay [4], 23.4%; in assay [5] it was 66.9%; in assay [6], 72.1%. Further, the growth in assay [7] is 66.2%.

Turning to `CN(C)c1ccc(-c2c(NC(C)(C)C)nc3c(OCCc4ccccc4)cccn23)cc1`, the growth in assay [1] is 42.3%; in assay [2] it was 24%; in assay [3], 12.4%; in assay [4] it was 1.49% (active); in assay [5] it was 8.37% (active); in assay [6], 13%. In assay [7], the growth is 6.85% (active).

Consider `C[C@@H]1CN(c2ccc3ncc(C#Cc4cncc(C(=O)Nc5ccc(CN6CCN(C)CC6)c(C(F)(F)F)c5)c4)n3n2)C[C@H](C)O1`, for which the growth in assay [1] is -27.2% (active); in assay [2] it was -90.1% (active); in assay [3], -52.3% (active); in assay [4], -64% (active); in assay [5], -71.4% (active); in assay [6], -30% (active). In addition, in assay [7], the growth is -7.61% (active).

As for `Cc1cc2nc3c4cc(Cl)ccc4n(CC(=O)NCCN(C)C)c3nc2cc1C`, the growth in assay [1] is 88.1%; in assay [2] it was 67.9%; in assay [3], -80.8% (active); in assay [4], -19.8% (active); in assay [5] it was -85.3% (active); in assay [6], 82.6%. In addition, the growth in assay [7] was 86.2%.

Regarding `O=C(Oc1ccc2ccc(=O)oc2c1)c1ccc(Cl)cc1`, the growth in assay [1] is 101%; in assay [2], 109%; in assay [3] it was 102%; in assay [4], 94%; in assay [5], 98.5%; in assay [6], 102%. For the same compound, in assay [7], the growth was 108%.

As to `N#Cc1c(-c2ccc(Cl)cc2)nc(SCc2ccccc2)nc1N1CCNCC1`, the growth in assay [1] is 90.5%; in assay [2], 71.4%; in assay [3] it was -50.2% (active); in assay [4] it was 8.71% (active); in assay [5], -74.3% (active); in assay [6] it was -37.3% (active). The growth in assay [7] was 39.6%.

For `N#Cc1c(-c2ccc(Cl)cc2)nc2c(-c3ccccc3)c(Nc3ccccc3)nn2c1N`, the growth in assay [1] is 94.4%; in assay [2], 58.7%; in assay [3] it was 40.6%; in assay [4], 47.9%; in assay [5] it was 20.7%; in assay [6], 90.7%. In assay [7], the growth is 60%.

As for `COc1cc(OC)c(S(=O)(=O)NNC(=O)c2ccncc2)cc1C(=O)/C=C/c1ccc(C)cc1`, the growth in assay [1] was 6.18% (active); in assay [2], 83.2%; in assay [3], 74.8%; in assay [4] it was 26.7%; in assay [5] it was 9.81% (active); in assay [6], 91.6%. In addition, the growth in assay [7] is 54.8%.

For `COc1ccc(/C=N/NC(=O)c2[nH]c3ccc(Br)cc3c2-c2ccccc2)s1`, the growth in assay [1] is -15.9% (active); in assay [2], -21.4% (active); in assay [3], 18.2%; in assay [4] it was 6.97% (active); in assay [5] it was -19.9% (active); in assay [6], 26.8%. Moreover, the growth in assay [7] is 3.72% (active).

Turning to `CS(=O)(=O)c1ccc(-n2cc(/C=C/C(=O)c3ccc(NC(=O)CO[N+](=O)[O-])cc3)c(-c3ccc(Cl)cc3)n2)cc1`, the growth in assay [1] is 103%; in assay [2] it was 104%; in assay [3], 114%; in assay [4] it was 84.4%; in assay [5] it was 103%; in assay [6], 93.4%. Further, the growth in assay [7] is 107%.

`Nc1cc(-c2c[nH]c3ccc(Cl)cc23)nc2cc(-c3c[nH]c4ccc(Cl)cc34)nn12`: the growth in assay [1] is 87.5%; in assay [2], 57.7%; in assay [3], 15.7%; in assay [4] it was 14.4%; in assay [5], 27.7%; in assay [6] it was 20.1%. Besides, the growth in assay [7] is 12.7%.

As for `Cn1c(SCC(=O)Nc2ccc(-c3nc4ccc([N+](=O)[O-])cc4[nH]3)cc2)nc2ccccc2c1=O`, the growth in assay [1] was 27.8%; in assay [2] it was 93.4%; in assay [3], 87.3%; in assay [4] it was 45.3%; in assay [5], 70.9%; in assay [6] it was 84.6%. For the same compound, in assay [7], the growth was 65.5%.

Consider `CN1CCN(Cc2ccc(NC(=O)c3cncc(C#Cc4cnc5ccc(N6CCSCC6)nn45)c3)cc2C(F)(F)F)CC1`, for which the growth in assay [1] is 40.5%; in assay [2], -73.4% (active); in assay [3], -3.56% (active); in assay [4], -59.7% (active); in assay [5] it was -51.8% (active); in assay [6], -51.2% (active). In addition, in assay [7], the growth was -22.5% (active).

Regarding `OC1CCN(CCCOc2c3ccc(Cl)cc3nc3c2oc2ccccc23)CC1`, the growth in assay [1] was -2.71% (active); in assay [2] it was -76.3% (active); in assay [3], -19.8% (active); in assay [4] it was -32.1% (active); in assay [5] it was -34.9% (active); in assay [6], -68% (active). The growth in assay [7] is -16.1% (active).

On to `COc1cc2nc(-c3ccc(C)cc3)cc(OCCCNCC3CCCO3)c2cc1OC` (stereo not given), for which the growth in assay [1] is 98.5%; in assay [2], 54.3%; in assay [3], 77.5%; in assay [4], 59.7%; in assay [5], 40.7%; in assay [6] it was 83.4%. Moreover, the growth in assay [7] is 60%.

`COc1cc(-c2ccc3ncnc(NC(C)c4ccccc4)c3c2)cnc1OC` (stereo not given): the growth was 32.6% in assay [1]; 69.6% in assay [2]; 69.2% in assay [3]; 23.7% in assay [4]; 76.8% in assay [5]; 69.8% in assay [6]. In assay [7], the growth was 75.3%.

Turning to `CCOC(=O)c1c(Nc2ccccc2)nn2c(N)c(C#N)c(-c3ccc(F)cc3)nc12`, the growth was 98.7% in assay [1]; 81.2% in assay [2]; 86.5% in assay [3]; 67.6% in assay [4]; 87.4% in assay [5]; 110% in assay [6]. In addition, the growth in assay [7] is 87.3%.

Regarding `O=C(N/N=C/c1cccs1)c1[nH]c2ccc(Br)cc2c1-c1ccccc1`, the growth in assay [1] is -14.2% (active); in assay [2] it was -26.1% (active); in assay [3], 22.8%; in assay [4] it was 8.78% (active); in assay [5], -33.7% (active); in assay [7] it was 6.37% (active).

With `O=C(N/N=C/c1ccc([N+](=O)[O-])s1)c1[nH]c2ccc(Br)cc2c1-c1ccccc1`, the growth in assay [1] is -19% (active); in assay [2], -35.3% (active); in assay [3], 3.34% (active); in assay [4], 7.64% (active); in assay [5], -7.92% (active); in assay [6], 0.797% (active). Also, in assay [7], the growth was 12.8%.

With `Cc1nc(-c2cc3ccccc3oc2=O)ccc1C(=O)/C=C/c1ccc(N2CCOCC2)cc1`, the growth in assay [1] was 76.9%; in assay [2] it was -21.1% (active); in assay [3], 83.5%; in assay [4] it was 51.6%; in assay [5] it was 89.1%; in assay [6] it was 83.9%. In addition, in assay [7], the growth was 68.9%.
